# The supplement of paper PMC4466140
# What was measured:
# Assay in all cases: SPOT peptide array binding signal intensity (averaged, normalized) (arbitrary units (background-subtracted, floor 0; scale differs between SH3 domains)); higher = stronger binding of the SH3 domain to the peptide
# AgAbp1 = target: AgAbp1
# Description: (§1)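 GST-tagged SH3 domains from S. cerevisiae (Sc), A. gossypii (Ag), C. albicans (Ca) and S. pombe (Sp) were incubated at 10 ug/ml overnight at 4 C on cellulose SPOT membranes carrying 292 synthetic 15-mer peptides mined from the S. cerevisiae proteome (cysteines replaced by serines). Binding was detected with anti-GST antibody, HRP secondary and chemiluminescence, quantified with Genespotter, and reported as normalized spot intensities averaged over biological replicates.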
# AgBbc1 = target: AgBbc1
# Description: as §1
# AgBem1-D1 = target: AgBem1-D1
# Description: as §1
# AgBzz1-D1 = target: AgBzz1-D1
# Description: as §1
# AgBzz1-D2 = target: AgBzz1-D2
# Description: as §1
# AgCyk3 = target: AgCyk3
# Description: as §1
# AgFus1 = target: AgFus1
# Description: as §1
# AgHof1 = target: AgHof1
# Description: as §1
# AgHse1 = target: AgHse1
# Description: as §1
# AgLsb1 = target: AgLsb1
# Description: as §1
# AgLsb4 = target: AgLsb4
# Description: as §1
# AgMyo5 = target: AgMyo5
# Description: as §1
# AgNbp2 = target: AgNbp2
# Description: as §1
# AgRvs167 = target: AgRvs167
# Description: as §1
# AgSho1 = target: AgSho1
# Description: as §1
# AgSla1-D1-D2 = target: AgSla1-D1-D2
# Description: as §1
# AgSla1-D3 = target: AgSla1-D3
# Description: as §1
# CaAbp1-D1 = target: CaAbp1-D1
# Description: as §1
# CaAbp1-D2 = target: CaAbp1-D2
# Description: as §1
# CaBbc1 = target: CaBbc1
# Description: as §1
# CaBem1-D1 = target: CaBem1-D1
# Description: as §1
# CaBzz1-D1 = target: CaBzz1-D1
# Description: as §1
# CaBzz1-D2 = target: CaBzz1-D2
# Description: as §1
# CaCyk3 = target: CaCyk3
# Description: as §1
# CaFus1 = target: CaFus1
# Description: as §1
# CaHof1 = target: CaHof1
# Description: as §1
# CaHse1 = target: CaHse1
# Description: as §1
# CaLsb1 = target: CaLsb1
# Description: as §1
# CaLsb4 = target: CaLsb4
# Description: as §1
# CaMyo5 = target: CaMyo5
# Description: as §1
# CaNbp2 = target: CaNbp2
# Description: as §1
# CaRvs167 = target: CaRvs167
# Description: as §1
# CaRvs167-3 = target: CaRvs167-3
# Description: as §1
# CaSho1 = target: CaSho1
# Description: as §1
# CaSla1-D1-D2 = target: CaSla1-D1-D2
# Description: as §1
# CaSla1-D3 = target: CaSla1-D3
# Description: as §1
# ScAbp1 = target: ScAbp1
# Description: as §1
# ScBbc1 = target: ScBbc1
# Description: as §1
# ScBem1-D1 = target: ScBem1-D1
# Description: as §1
# ScBzz1-D1 = target: ScBzz1-D1
# Description: as §1
# ScBzz1-D2 = target: ScBzz1-D2
# Description: as §1
# ScCyk3 = target: ScCyk3
# Description: as §1
# ScFus1 = target: ScFus1
# Description: as §1
# ScHof1 = target: ScHof1
# Description: as §1
# ScHse1 = target: ScHse1
# Description: as §1
# ScLsb1 = target: ScLsb1
# Description: as §1
# ScLsb2 = target: ScLsb2
# Description: as §1
# ScLsb3 = target: ScLsb3
# Description: as §1
# ScLsb4 = target: ScLsb4
# Description: as §1
# ScMyo3 = target: ScMyo3
# Description: as §1
# ScMyo5 = target: ScMyo5
# Description: as §1
# ScNbp2 = target: ScNbp2
# Description: as §1
# ScPex13 = target: ScPex13
# Description: as §1
# ScRvs167 = target: ScRvs167
# Description: as §1
# ScSho1 = target: ScSho1
# Description: as §1
# ScSla1-D1-D2 = target: ScSla1-D1-D2
# Description: as §1
# ScSla1-D3 = target: ScSla1-D3
# Description: as §1
# SpAbp1-D1 = target: SpAbp1-D1
# Description: as §1
# SpBbc1 = target: SpBbc1
# Description: as §1
# SpBzz1-D1 = target: SpBzz1-D1
# Description: as §1
# SpBzz1-D2 = target: SpBzz1-D2
# Description: as §1
# SpCyk3 = target: SpCyk3
# Description: as §1
# SpHof1 = target: SpHof1
# Description: as §1
# SpHof1-2 = target: SpHof1-2
# Description: as §1
# SpHof1-3 = target: SpHof1-3
# Description: as §1
# SpHse1 = target: SpHse1
# Description: as §1
# SpLsb1 = target: SpLsb1
# Description: as §1
# SpLsb4 = target: SpLsb4
# Description: as §1
# SpMyo1 = target: SpMyo1
# Description: as §1
# SpNbp2 = target: SpNbp2
# Description: as §1
# SpPex13 = target: SpPex13
# Description: as §1
# SpRvs167 = target: SpRvs167
# Description: as §1
# SpSla1-D1-D2 = target: SpSla1-D1-D2
# Description: as §1
# SpSla1-D3 = target: SpSla1-D3
# Description: as §1
binder,measurement,setting,value
NRLRKRLNLPSEISI,SPOT peptide array binding signal intensity,AgAbp1,52
same,SPOT peptide array binding signal intensity,AgBbc1,2
same,SPOT peptide array binding signal intensity,AgBem1-D1,126
same,SPOT peptide array binding signal intensity,AgBzz1-D1,7
same,SPOT peptide array binding signal intensity,AgBzz1-D2,9
same,SPOT peptide array binding signal intensity,AgCyk3,1
same,SPOT peptide array binding signal intensity,AgFus1,444
same,SPOT peptide array binding signal intensity,AgHof1,45.2
same,SPOT peptide array binding signal intensity,AgHse1,2040
same,SPOT peptide array binding signal intensity,AgLsb1,36.2
same,SPOT peptide array binding signal intensity,AgLsb4,21.5
same,SPOT peptide array binding signal intensity,AgMyo5,≤ 0
same,SPOT peptide array binding signal intensity,AgNbp2,74
same,SPOT peptide array binding signal intensity,AgRvs167,4.67
same,SPOT peptide array binding signal intensity,AgSho1,26.5
same,SPOT peptide array binding signal intensity,AgSla1-D1-D2,33
same,SPOT peptide array binding signal intensity,AgSla1-D3,5.5
same,SPOT peptide array binding signal intensity,CaAbp1-D1,649
same,SPOT peptide array binding signal intensity,CaAbp1-D2,307
same,SPOT peptide array binding signal intensity,CaBbc1,9.75
same,SPOT peptide array binding signal intensity,CaBem1-D1,2
same,SPOT peptide array binding signal intensity,CaBzz1-D1,10
same,SPOT peptide array binding signal intensity,CaBzz1-D2,18.2
same,SPOT peptide array binding signal intensity,CaCyk3,4
same,SPOT peptide array binding signal intensity,CaFus1,1980
same,SPOT peptide array binding signal intensity,CaHof1,≤ 0
same,SPOT peptide array binding signal intensity,CaHse1,95.2
same,SPOT peptide array binding signal intensity,CaLsb1,5.5
same,SPOT peptide array binding signal intensity,CaLsb4,14
same,SPOT peptide array binding signal intensity,CaMyo5,4.5
same,SPOT peptide array binding signal intensity,CaNbp2,286
same,SPOT peptide array binding signal intensity,CaRvs167,6.83
same,SPOT peptide array binding signal intensity,CaRvs167-3,48.8
same,SPOT peptide array binding signal intensity,CaSho1,353
same,SPOT peptide array binding signal intensity,CaSla1-D1-D2,16
same,SPOT peptide array binding signal intensity,CaSla1-D3,3
same,SPOT peptide array binding signal intensity,ScAbp1,191
same,SPOT peptide array binding signal intensity,ScBbc1,2.5
same,SPOT peptide array binding signal intensity,ScBem1-D1,61
same,SPOT peptide array binding signal intensity,ScBzz1-D1,21
same,SPOT peptide array binding signal intensity,ScBzz1-D2,5.5
same,SPOT peptide array binding signal intensity,ScCyk3,140
same,SPOT peptide array binding signal intensity,ScFus1,524
same,SPOT peptide array binding signal intensity,ScHof1,2.5
same,SPOT peptide array binding signal intensity,ScHse1,2410
same,SPOT peptide array binding signal intensity,ScLsb1,22.5
same,SPOT peptide array binding signal intensity,ScLsb2,≤ 0
same,SPOT peptide array binding signal intensity,ScLsb3,57
same,SPOT peptide array binding signal intensity,ScLsb4,7
same,SPOT peptide array binding signal intensity,ScMyo3,≤ 0
same,SPOT peptide array binding signal intensity,ScMyo5,2.5
same,SPOT peptide array binding signal intensity,ScNbp2,70
same,SPOT peptide array binding signal intensity,ScPex13,0.5
same,SPOT peptide array binding signal intensity,ScRvs167,2.5
same,SPOT peptide array binding signal intensity,ScSho1,662
same,SPOT peptide array binding signal intensity,ScSla1-D1-D2,19.5
same,SPOT peptide array binding signal intensity,ScSla1-D3,12.5
same,SPOT peptide array binding signal intensity,SpAbp1-D1,293
same,SPOT peptide array binding signal intensity,SpBbc1,6
same,SPOT peptide array binding signal intensity,SpBzz1-D1,11
same,SPOT peptide array binding signal intensity,SpBzz1-D2,1.5
same,SPOT peptide array binding signal intensity,SpCyk3,≤ 0
same,SPOT peptide array binding signal intensity,SpHof1,60
same,SPOT peptide array binding signal intensity,SpHof1-2,7
same,SPOT peptide array binding signal intensity,SpHof1-3,708
same,SPOT peptide array binding signal intensity,SpHse1,2460
same,SPOT peptide array binding signal intensity,SpLsb1,96.8
same,SPOT peptide array binding signal intensity,SpLsb4,29
same,SPOT peptide array binding signal intensity,SpMyo1,5
same,SPOT peptide array binding signal intensity,SpNbp2,71
same,SPOT peptide array binding signal intensity,SpPex13,7.5
same,SPOT peptide array binding signal intensity,SpRvs167,2.33
same,SPOT peptide array binding signal intensity,SpSla1-D1-D2,≤ 0
same,SPOT peptide array binding signal intensity,SpSla1-D3,3
RLPAPPPPPRRGPAP,SPOT peptide array binding signal intensity,AgAbp1,51.5
same,SPOT peptide array binding signal intensity,AgBbc1,909
same,SPOT peptide array binding signal intensity,AgBem1-D1,140
same,SPOT peptide array binding signal intensity,AgBzz1-D1,624
same,SPOT peptide array binding signal intensity,AgBzz1-D2,154
same,SPOT peptide array binding signal intensity,AgCyk3,3
same,SPOT peptide array binding signal intensity,AgFus1,6
same,SPOT peptide array binding signal intensity,AgHof1,112
same,SPOT peptide array binding signal intensity,AgHse1,28.5
same,SPOT peptide array binding signal intensity,AgLsb1,5.25
same,SPOT peptide array binding signal intensity,AgLsb4,412
same,SPOT peptide array binding signal intensity,AgMyo5,550
same,SPOT peptide array binding signal intensity,AgNbp2,7.5
same,SPOT peptide array binding signal intensity,AgRvs167,123
same,SPOT peptide array binding signal intensity,AgSho1,4
same,SPOT peptide array binding signal intensity,AgSla1-D1-D2,5
same,SPOT peptide array binding signal intensity,AgSla1-D3,10
same,SPOT peptide array binding signal intensity,CaAbp1-D1,150
same,SPOT peptide array binding signal intensity,CaAbp1-D2,17
same,SPOT peptide array binding signal intensity,CaBbc1,770
same,SPOT peptide array binding signal intensity,CaBem1-D1,1820
same,SPOT peptide array binding signal intensity,CaBzz1-D1,3030
same,SPOT peptide array binding signal intensity,CaBzz1-D2,1540
same,SPOT peptide array binding signal intensity,CaCyk3,326
same,SPOT peptide array binding signal intensity,CaFus1,26.5
same,SPOT peptide array binding signal intensity,CaHof1,39
same,SPOT peptide array binding signal intensity,CaHse1,5.25
same,SPOT peptide array binding signal intensity,CaLsb1,≤ 0
same,SPOT peptide array binding signal intensity,CaLsb4,560
same,SPOT peptide array binding signal intensity,CaMyo5,19.5
